Measurements published in PubChem BioAssay (NCATS).
Results filed as inconclusive are left out. Entries that show only a call come without a potency. Calls of active or inactive are those of the source. Calls follow the shape of the dose curve; as a rule, active = well fitted inhibition curve with a large enough effect; inconclusive = small, poorly fitted or top-dose-only effect; inactive = flat fitted curve, though single readings scatter.

molecular target: Glutathione peroxidase 1 (Homo sapiens) (UniProt P07203); experiment: Primary qHTS Assay for Inhibitors of Recombinant Selenoprotein Glutathione Peroxidase 1 (GPX1) (AID 1845191); conditions: recombinant GPX1, GR-coupled NADPH fluorescence, 15 min; series mostly up to 48.8 µM; also: nearly all actives have a fitted effect of over 65% in size
Source text: Assay Provider: Elias S.J. Arner MD PhD.
Department of Medical Biochemistry and Biophysics
Karolinska Institutet, Solna, Stockholm, Sweden
Selenoprotein glutathione peroxidases (GPX), like the ubiquitously expressed GPX1 and the ferroptosis modulator GPX4, enact their antioxidant activities by reducing hydroperoxides using glutathione. […] GPX1 and GPX4 inhibitors have thus shown promise as anti-cancer agents. Existing inhibitors are often promiscuous, or modulate GPX activity only indirectly, so novel direct inhibitors identified through screening against GPX1 and GPX4 could be valuable. Here, we developed optimized glutathione reductase (GR)-coupled GPX assays for the biochemical high-throughput screen (HTS) of almost 12,000 compounds with known mechanisms of action. Initial hits were triaged using a GR counter-screen, assessed for isoform specificity using a separate GPX2 assay, and were assessed for general selenocysteine-targeting activity using a thioredoxin reductase (TXNRD1) assay. With this suite of assays, we identified novel GPX1/GPX2- and GPX4-specific inhibitors and can here present a validated pipeline for future discovery research for selenoprotein-targeting agents.
SEQUENCE No. (e.g., 1, 2, 3, etc.); […] (e.g., Cells, Incubation, Reagent, etc.); VALUE; DESCRIPTION.
1; Reagent 1; 3 uL; GPx1 enzyme or no enzyme control in 1536-well, black, solid Greiner assay plate.
2; Compound; 25 nL; Kalypsis pin tool (Wako USA) equipped with a 1536-well pin head.
3; Incubation; 30 min; room temperature.
4; Reagent 2; 1 uL; 10 nM GPX1, 1 mM GSH, 0.5 mM CHP, 0.5 mM NADPH, 100 nM GR, 0.01% BSA substrate
5; Detection; Fluorescence; ViewLux microplate reader, excitation 340 nm and emission 450 nm.
6; Incubation; 15 min; room temperature.
7; Detection; Fluorescence; ViewLux microplate reader, excitation 340 nm and emission 450 nm.
NOTES (numbers refer to Sequence numbers above)
1. 3 uL of 16.66 nM GPX1 and 0.016% BSA in assay buffer (50 mM Tris-HCl, 2 mM EDTA (pH 7.5), 150 mM NaCl) was added to columns 3-48 of 1536-well assay plates using a BioRAPTR Flying Reagent Dispenser (Let's Go Robotics (LGR), Carlsbad, CA). A no-enzyme control (0.01% BSA in TES assay buffer) was added to columns 1-2.
2. 25 nL of test compounds and DMSO controls were added to each well with a pin tool (Kalypsys).
3. The assay plates were incubated for 30 minutes at room temperature.
4. 1 uL of master mix (500 nM glutathione reductase (GR), 5 mM reduced glutathione (GSH), 2.5 mM NADPH in assay buffer) was added. 1 uL of cumene hydroperoxide (CHP) ([2.5 mM] in 50% EtOH) was then added within 5 minutes to initiate the reaction. Final concentrations were: 10 nM GPX1, 1 mM GSH, 0.5 mM CHP, 0.5 mM NADPH, 100 nM GR, 0.01% BSA.
5. Initial fluorescence readout (t=0) at 340/450 nm was measured using a ViewLux multimodal detector (PerkinElmer, Waltham, MA).
7. Endpoint fluorescence readout (t=15) at 340/450 nm was measured 15 min after room temperature incubation.
Potency is read from the fitted curve at half-maximal effect.

Glutathione peroxidase 1 (Homo sapiens), sequence (P07203 whole entry, looked up): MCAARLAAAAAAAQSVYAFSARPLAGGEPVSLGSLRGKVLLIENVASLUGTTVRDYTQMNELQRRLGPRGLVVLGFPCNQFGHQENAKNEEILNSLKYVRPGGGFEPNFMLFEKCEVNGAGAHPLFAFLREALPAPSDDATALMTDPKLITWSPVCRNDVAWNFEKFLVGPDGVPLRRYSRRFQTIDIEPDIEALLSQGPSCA

Question: With `CCN(c1ccccc1)c1cc(NC)[n+](C)c(C)n1` as the compound, how does the Potency read?
Answer: Its Potency is “inactive”.

Question: How did the Potency turn out when `O=C(O)COCCN1CCN(C(c2ccccc2)c2ccc(Cl)cc2)CC1` (stereo not given) was run?
Answer: The Potency was “inactive”.

Question: Which Potency does the source give for `CCn1c(-c2nonc2N)nc2cnc(Oc3cccc(NC(=O)c4ccc(OCCN5CCOCC5)cc4)c3)cc21` here?
Answer: Its Potency is “inactive”.

Question: Which Potency does the source give for `O=C1CCC(N2C(=O)c3ccccc3C2=O)C(=O)N1` (stereo not given) here?
Answer: Its Potency is “inactive”.

Question: How did the Potency turn out when `CC(C)(N)C(=O)N[C@H](COCc1ccccc1)C(=O)N1CCC2(CC1)CN(S(C)(=O)=O)c1ccccc12` was run?
Answer: The Potency was “inactive”.

Question: For `CC(C)NCC(O)COc1ccc(COCCOC(C)C)cc1` (stereo not given), which Potency is on record?
Answer: The Potency was “inactive”.

Question: Which Potency does the source give for `Nc1ncnc2nc(-c3ccc(N4CCOCC4)nc3)cc(-c3cccc(Br)c3)c12` here?
Answer: The Potency was “inactive”.

Question: Which Potency does the source give for `CNCc1ccc(-c2[nH]c3cc(F)cc4c3c2CCNC4=O)cc1` here?
Answer: Its Potency is 20.2 µM (active).

Question: With `Cc1ccccc1C(OCCN(C)C)c1ccccc1` (stereo not given) as the compound, how does the Potency read?
Answer: The Potency was “inactive”.

Question: For `CC(C)OC(=O)C1=CN(C(=O)c2ccc(F)c(F)c2)CC(C)(C)c2c1[nH]c1ccccc21`, which Potency is on record?
Answer: Its Potency is “inactive”.

Question: `CS(=O)(=O)c1ccc(C(=O)Nc2ccc(Cl)c(-c3ccccn3)c2)c(Cl)c1` was tested. Which Potency did it give?
Answer: Its Potency is “inactive”.

Question: Which Potency does the source give for `O=C1CCc2cc(OCCCCc3nnnn3C3CCCCC3)ccc2N1` here?
Answer: The Potency was “inactive”.

Question: For `CCCn1c(=O)c2[nH]c(C34CC5CC3C[C@@H](C5)C4)nc2n(CCC)c1=O`, which Potency is on record?
Answer: The Potency was “inactive”.

Question: `CCCc1nc2c(C)cc(-c3nc4ccccc4n3C)cc2n1Cc1ccc(-c2ccccc2C(=O)O)cc1` was tested. Which Potency did it give?
Answer: The Potency was “inactive”.

Question: With `C#Cc1cccc(Nc2ncnc3cc(OCCOC)c(OCCOC)cc23)c1` as the compound, how does the Potency read?
Answer: The Potency was “inactive”.

Question: `CNC(=O)c1ccc(C)c(-n2c(C)cc(OCc3ccc(F)cc3F)c(Br)c2=O)c1` was tested. Which Potency did it give?
Answer: The Potency was “inactive”.

Question: For `CC(C)c1onc(-c2c(Cl)cccc2Cl)c1COc1ccc(/C=C/c2cccc(C(=O)O)c2)c(Cl)c1`, which Potency is on record?
Answer: The Potency was “inactive”.

Question: Which Potency does the source give for `O=C(O)[C@@H](c1ccc(OCc2ccc3ccccc3n2)cc1)C1CCCC1` here?
Answer: The Potency was “inactive”.

Question: For `O=C(Nc1cccnc1)N1CCC(Cc2cccc(Oc3ccc(C(F)(F)F)cn3)c2)CC1`, which Potency is on record?
Answer: The Potency was “inactive”.

Question: For `CC(C)C[C@H](NC(=O)[C@@H](O)[C@H](N)Cc1ccccc1)C(=O)O`, which Potency is on record?
Answer: Its Potency is “inactive”.

Question: `CNC[C@H](O)c1cccc(O)c1` was tested. Which Potency did it give?
Answer: The Potency was “inactive”.

Question: How did the Potency turn out when `CS(=O)(=O)c1cccc(CNc2nc(Nc3ccc4c(c3)CCC(=O)N4)ncc2C(F)(F)F)c1` was run?
Answer: Its Potency is “inactive”.

Question: For `CN(C)c1ccc(C2Nc3ccc4ccccc4c3C3=C2C(=O)CC(C)(C)C3)cc1Br` (stereo not given), which Potency is on record?
Answer: The Potency was “inactive”.

Question: Which Potency does the source give for `Cc1[nH]c(=O)c(C#N)cc1-c1ccc2nccn2c1` here?
Answer: The Potency was “inactive”.

Question: How did the Potency turn out when `COc1ccccc1-c1cccc(-c2c(O)c3cc(C#N)c(Cl)cc3[nH]c2=O)c1` was run?
Answer: Its Potency is “inactive”.

Question: How did the Potency turn out when `CN1CCN(CCCN2c3ccccc3Sc3ccc(C(F)(F)F)cc32)CC1` was run?
Answer: The Potency was “inactive”.

Question: Which Potency does the source give for `CC[C@H](Nc1ncnc2nc[nH]c12)c1nc2cccc(F)c2c(=O)n1-c1ccccc1` here?
Answer: The Potency was “inactive”.

Question: For `CCN(CC)CCCC(C)Nc1ccnc2cc(Cl)ccc12` (stereo not given), which Potency is on record?
Answer: The Potency was “inactive”.

Question: With `NC(=O)c1ccc(I)c([N+](=O)[O-])c1` as the compound, how does the Potency read?
Answer: The Potency was “inactive”.

Question: How did the Potency turn out when `Nc1cccc(S(=O)(=O)N2CCCN(S(=O)(=O)c3ccc4c(c3)OCCO4)CC2)c1` was run?
Answer: The Potency was “inactive”.

Question: With `Cc1ccc(NC(=O)c2cccc(C(C)(C)C#N)c2)cc1Nc1ccc2ncn(C)c(=O)c2c1` as the compound, how does the Potency read?
Answer: Its Potency is “inactive”.

Question: Which Potency does the source give for `CCc1cc(Nc2nccc(-c3c(-c4ccc(OC)c(C(=O)Nc5c(F)cccc5F)c4)nc4ccccn34)n2)c(OC)cc1N1CCC(N2CCN(S(C)(=O)=O)CC2)CC1` here?
Answer: Its Potency is “inactive”.

Question: `NC(=O)c1ccc(-c2nc(-c3ccc4c(c3)OCO4)c(-c3ccccn3)[nH]2)cc1` was tested. Which Potency did it give?
Answer: The Potency was “inactive”.

Question: Which Potency does the source give for `Cc1cnc(NC(=O)C2=C(O)c3ccccc3S(=O)(=O)N2C)s1` here?
Answer: Its Potency is “inactive”.

Question: Which Potency does the source give for `OC(CN1CCC(Cc2ccc(F)cc2)CC1)c1ccc(Cl)cc1` (stereo not given) here?
Answer: Its Potency is “inactive”.

Question: Which Potency does the source give for `COc1c(Cl)cc2c([nH]c3cnccc32)c1NC(=O)c1cccnc1C` here?
Answer: Its Potency is “inactive”.

Question: With `CCc1cncnc1N1CCN(Cc2nc3ccc(C(F)(F)F)cc3[nH]2)CC1` as the compound, how does the Potency read?
Answer: Its Potency is “inactive”.

Question: For `COc1cc(Oc2ccnc3cc(OC)c(OC)cc23)ccc1NC(=O)NC(C)c1nccs1` (stereo not given), which Potency is on record?
Answer: Its Potency is “inactive”.

Question: How did the Potency turn out when `CC(C)(Sc1ccc(CCN(CCCCC2CCCCC2)C(=O)NC2CCCCC2)cc1)C(=O)O` was run?
Answer: Its Potency is “inactive”.

Question: For `COc1ccc(C2=N[C@H](c3ccc(Cl)cc3)[C@H](c3ccc(Cl)cc3)N2C(=O)N2CCNC(=O)C2)c(OC(C)C)c1`, which Potency is on record?
Answer: Its Potency is “inactive”.
